In PubChem BioAssay (NCATS):
Results filed as inconclusive are left out. A number with no mark means an inactive call. Calls of active or inactive are those of the source. The call rests on the fitted dose curve; in most records, active means well fitted inhibition curve with a large enough effect; inconclusive means small, poorly fitted or top-dose-only effect; inactive means no such curve, though single readings can be large or run the other way.

These molecules were tested against Cytochrome P450 2C9 (Homo sapiens) (UniProt P11712) (assay: qHTS Assay for Inhibitors and Substrates of Cytochrome P450 2C9 (AID 883; further: nearly all actives have a fitted effect of over 60% in size)). Details: recombinant CYP2C9, luciferin-H luminescence, 60 min; series mostly up to 11.4 µM; activity change, negative = inhibition: at the top concentration.
Description: NIH Molecular Libraries Screening Centers Network [MLSCN] NIH Chemical Genomics Center [NCGC] MLSCN Grant: None NCGC Assay Overview: The P450 gene superfamily is involved in the metabolism and clearance of xenobiotics. This assay used human CYP2C9 to measure the hydroxylation of deoxyluciferin (Luciferin-H; P450 Glo-Buffer) to luciferin. The luciferin is then measured by luminescence after the addition of a luciferase detection reagent. Luciferin-H concentration in the assay was equal to its Michaelis constant KM for CYP2C9. Inhibitors and some substrates limit the production of luciferin, and decrease measured luminescence.
NCGC Assay Protocol Summary: Two uL of enzyme and substrate mix (final concentrations: 10nM CYP2C9, 100uM Luciferin-H, 25mM KPO4) were dispensed into a white, solid bottom 1536-well microtiter plate. 23nL of compound was transferred by a pin tool. The plate was incubated at 37C for 10 min. Two uL of an NADPH regeneration solution (Promega supplied reagent) was dispensed and the reaction was allowed to continue for 60 min at 37C. Then the reaction was stopped by reconstituted P450 Glo-Buffer. After another 20 min of incubation the plate was read on the ViewLux (Perkin Elmer) at 60 sec exposure and 2x2 binning. This protocol was carried out with Promega-Glo reagents and further information can be found at http://www.promega.com/tbs/tb325/tb325.pdf. Data were normalized to the to AC100 inhibition (57uM sulphaphenazole). Keywords: P450, CYP2C9, Luciferase, MLSMR, MLSCN, NIH Roadmap, qHTS, NCGC
On the % scale 0 is the no-effect control and ±100 the full control effect; potency means the concentration at half of the fitted maximal effect.

Cytochrome P450 2C9 (Homo sapiens), sequence (P11712 whole entry, looked up): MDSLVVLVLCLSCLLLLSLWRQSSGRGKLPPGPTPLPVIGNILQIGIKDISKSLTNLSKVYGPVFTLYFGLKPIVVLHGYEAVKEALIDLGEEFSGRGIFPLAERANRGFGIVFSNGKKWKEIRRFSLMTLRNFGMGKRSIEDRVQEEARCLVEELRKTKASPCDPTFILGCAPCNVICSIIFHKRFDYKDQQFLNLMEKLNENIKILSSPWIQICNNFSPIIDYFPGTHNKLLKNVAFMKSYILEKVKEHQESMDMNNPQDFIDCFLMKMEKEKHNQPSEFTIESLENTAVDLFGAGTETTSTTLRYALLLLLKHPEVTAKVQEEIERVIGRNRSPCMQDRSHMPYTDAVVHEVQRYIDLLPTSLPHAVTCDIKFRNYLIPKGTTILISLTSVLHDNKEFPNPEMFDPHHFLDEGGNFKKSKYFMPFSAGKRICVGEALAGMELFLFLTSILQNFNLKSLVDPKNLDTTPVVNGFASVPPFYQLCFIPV

Question: For CC1(C)OC(C(O)(c2cc(C(F)(F)F)cc(C(F)(F)F)c2)c2cc(C(F)(F)F)cc(C(F)(F)F)c2)C(C(O)(c2cc(C(F)(F)F)cc(C(F)(F)F)c2)c2cc(C(F)(F)F)cc(C(F)(F)F)c2)O1 (stereo not given), which “activity change, negative = inhibition” value is on record?
Answer: Its value is 12.1%.

Question: For COC(C(C)/C=C/CC(=O)OCCCc1ccccc1)C1CCCCC1 (stereo not given), which “activity change, negative = inhibition” value is on record?
Answer: The value was 23.8%.

Question: With COC(=O)C/C=C/C(C)C(OCc1cccc(-c2ccccc2)c1)C1CCCCC1 (stereo not given) as the molecule, how does the “activity change, negative = inhibition” value read?
Answer: Its value is -28.6%.

Question: COC(c1ccccc1Br)C(C)/C=C/CCO (stereo not given) was tested. Which “activity change, negative = inhibition” value did it give?
Answer: The value was -18.5%.

Question: CCN1C(C)=C(C(=O)OC)C(c2ccccc2)N2C(=O)[C@](O)(C(=O)OC)C(c3ccccc3)C(C(=O)c3ccccc3)=C12 (stereo not given in full) was tested. Which “activity change, negative = inhibition” value did it give?
Answer: The value was -6.3%.

Question: Which “activity change, negative = inhibition” value does the source give for C[C@H]1CC[C@H]2C(=O)N[C@H](Cc3ccccc3)C(=O)N2[C@@H]1c1ccccc1 here?
Answer: Its value is 30.2%.

Question: With C=CCOC(=O)C(C(C)=O)C(NC(=O)OC)c1ccco1 (stereo not given) as the molecule, how does the “activity change, negative = inhibition” value read?
Answer: The value was 23.6%.

Question: Which “activity change, negative = inhibition” value does the source give for COC(=O)C/C=C/C(C)C(OC)c1ccccc1Br (stereo not given) here?
Answer: The value was 43.4%.

Question: CC12C=C(/C=C/C=C/c3ccccc3)C(C)(C1)C(/C=C/c1ccccc1)CC2=O (stereo not given) was tested. Which Potency did it give?
Answer: The Potency was 3160 nM (active).

Question: Which “activity change, negative = inhibition” value does the source give for CC(=O)c1ccc(OC2C(O)COC2/C=C/c2ccc(Cl)cc2)cc1 (stereo not given) here?
Answer: The value was -22.6%.

Question: How did the “activity change, negative = inhibition” value turn out when COC(=O)NC(c1ccc(F)cc1)C(C(C)=O)C(=O)OC (stereo not given) was run?
Answer: Its value is 3.19%.

Question: How did the “activity change, negative = inhibition” value turn out when CCOC(=O)OCC1OC(C#CC(C)(C)C)C=CC1OC(=O)OCC (stereo not given) was run?
Answer: Its value is 2.25%.

Question: C/C=C/C1Oc2ccc(OC)cc2N2C(=O)C(C)C(OCOC)C12 (stereo not given) was tested. Which “activity change, negative = inhibition” value did it give?
Answer: Its value is -29.8%.

Question: Cc1cc(=O)oc2cc(OC3C=CC(C#CC(C)(C)C)OC3CO)ccc12 (stereo not given) was tested. Which “activity change, negative = inhibition” value did it give?
Answer: The value was 102%.

Question: For COC(=O)C1=C(C)N(Cc2ccccc2)[C@]23O[C@](C(=O)OC)(C(=O)N2C1c1ccccc1)C1CCCC(=O)C13 (stereo not given in full), which Potency is on record?
Answer: The Potency was “inactive”.

Question: For COC(=O)[C@@]1(Cc2ccccc2)[C@H]2c3cc(C(=O)N4CCCC4)[nH]c3C[C@H]2CN1C(=O)c1ccccc1, which Potency is on record?
Answer: The Potency was 794 nM (active).

Question: Which “activity change, negative = inhibition” value does the source give for COC(=O)C(C(C)=O)C(NC(=O)NCc1ccccc1)c1ccccc1 (stereo not given) here?
Answer: The value was -29.4%.

Question: With CC(=O)OCC1OC(C#Cc2ccccc2)C=CC1O (stereo not given) as the molecule, how does the “activity change, negative = inhibition” value read?
Answer: The value was -7.08%.

Question: For COC(=O)C1=C(C)N(Cc2ccccc2)[C@]23O[C@](C(=O)OC)(C(=O)N2C1c1ccccc1)C1C(=O)N(C)C(=O)C13 (stereo not given in full), which Potency is on record?
Answer: Its Potency is “inactive”.

Question: Which Potency does the source give for CCOC(=O)OCC1C=C[C@H](c2cc(-c3ccccc3)ccc2O)C(c2ccc(C(C)=O)cc2)O1 (stereo not given in full) here?
Answer: The Potency was 316 nM (active).

Question: For CC1CCC2C(=O)N3C(CCC(C)[C@@H]3c3cccc(N4CCOCC4)c3)C(=O)N2C1c1cccc(N2CCOCC2)c1 (stereo not given in full), which “activity change, negative = inhibition” value is on record?
Answer: Its value is -18.4%.

Question: How did the “activity change, negative = inhibition” value turn out when COC(=O)C/C=C1\c2ccccc2C(OC)C1C (stereo not given) was run?
Answer: Its value is 4.3%.

Question: Which “activity change, negative = inhibition” value does the source give for CC12C=C(/C=C/CCc3ccco3)C(C)(C1)C(CCc1ccco1)CC2=O (stereo not given) here?
Answer: The value was 14.4%.

Question: How did the “activity change, negative = inhibition” value turn out when COC(=O)NC(c1cccc(C)c1)[C@@]1(C(=O)OC)CCCC1=O (stereo not given in full) was run?
Answer: Its value is 5.89%.

Question: For COC(=O)C1=C(C)N(Cc2ccccc2)c2c(C(=O)OC)c(C(=O)OC)c(C(=O)OC)c(=O)n2C1c1ccccc1 (stereo not given), which Potency is on record?
Answer: Its Potency is “inactive”.

Question: With CC(=O)OCC1OC(C#Cc2ccc(Br)cc2)C=CC1OC(C)=O (stereo not given) as the molecule, how does the “activity change, negative = inhibition” value read?
Answer: The value was -11.6%.

Question: Which “activity change, negative = inhibition” value does the source give for CC1CCC(C(=O)O)NC1c1ccc(-c2ccco2)cc1 (stereo not given) here?
Answer: The value was 32.9%.

Question: With COc1ccc(O[C@H]2C=C[C@@H](c3ccccc3)O[C@H]2COC(=O)CC/C(C)=N\O[C@@H](C)c2cn([C@H](CO)Cc3ccccc3)nn2)cc1 as the molecule, how does the Potency read?
Answer: Its Potency is 1260 nM (active).

Question: With CCCCCCC(=O)Cc1cc(OC)c(OC)cc1/C=C(/C(C)=O)C(=O)OC as the molecule, how does the “activity change, negative = inhibition” value read?
Answer: Its value is 43.8%.

Question: Which Potency does the source give for COC(=O)[C@@]1(Cc2ccccc2)[C@H]2c3cc(C(=O)N4CCCC4)n(CCN4CNCC4=O)c3C[C@H]2CN1C(=O)c1ccccc1 here?
Answer: The Potency was 2000 nM (active).

Question: How did the “activity change, negative = inhibition” value turn out when CCCCc1nc2c(c3c1CC(C)OC3)CN(CCC(C)C)CC2 (stereo not given) was run?
Answer: The value was 6.19%.

Question: With O=C(O)C1Cc2c([nH]c3ccccc23)C(c2ccccc2)N1 (stereo not given) as the molecule, how does the “activity change, negative = inhibition” value read?
Answer: The value was 49.4%.

Question: How did the “activity change, negative = inhibition” value turn out when O=C(/C=C/c1ccccc1)N1CCCC1CO (stereo not given) was run?
Answer: Its value is 12.5%.

Question: For C[C@@H](c1ccccc1)N1C(=O)[C@H]2[C@@H]3[C@H](O)[C@H](O)CC(=O)[C@H]3CC[C@H]2C1=O, which “activity change, negative = inhibition” value is on record?
Answer: Its value is 4.87%.

Question: How did the “activity change, negative = inhibition” value turn out when CC(=O)OCC1OC(C#CCCc2ccccc2)C=CC1OC(C)=O (stereo not given) was run?
Answer: Its value is 10.6%.

Question: How did the “activity change, negative = inhibition” value turn out when CCCCCCC#CC1C=CC(OC(C)=O)C(COC(C)=O)O1 (stereo not given) was run?
Answer: The value was -20.7%.

Question: How did the “activity change, negative = inhibition” value turn out when CN(C)c1cccc(OC2C=CC(C#Cc3ccccc3)OC2CO)c1 (stereo not given) was run?
Answer: Its value is -12.2%.

Question: For CCCCCCC(=O)Cc1cc(OC)c(OC)cc1C=C(C(=O)OCC)C(=O)OCC, which “activity change, negative = inhibition” value is on record?
Answer: Its value is 12%.

Question: Which “activity change, negative = inhibition” value does the source give for CC1(C)Oc2cc3c(cc2O1)OC(C)(C)O3 here?
Answer: The value was 1.44%.

Question: Which Potency does the source give for COC(=O)[C@@]1(Cc2ccc(F)cc2)[C@H]2c3cc(C(=O)N4CCCC4)n(CCc4c[nH]c5ccc(OC)cc45)c3C[C@H]2CN1C(=O)c1ccccc1 here?
Answer: Its Potency is 7940 nM (active).
